Measurements published in PubChem BioAssay AID1159580 (chemical genetic matrix, 2015).
Several values for one entry are separate records, joined by “and”; a condition that tells them apart may be missing. Equal values may be shown once. In all, about 5,500 compounds went through this assay and about 2,000 (36%) were called active. Inconclusive results (about 18%) are left out. No stated cut-off is given here; in the data, active means normalized growth mostly below about 0.91 (no sharp cut-off); inconclusive means no clear call, values can overlap the other calls; inactive means mostly above about 0.92. The list shows a part of the results.

Experiment: chemical genetic growth profiling, strain panel (AID 1159580);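 further: tested at 20 µM; growth read once vehicle control cultures reached saturation at 30 °C; 1 = growth at the plate median or of vehicle wells; lower values mean less growth of the strain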
Conditions: S. cerevisiae deletion strains, growth OD

Measured: normalized growth

Cc1ccc(/C(=C\CN2CCCC2)c2ccccn2)cc1
inactive: locus YAL013W, strain DEP1, hits give low values 1.01 | locus YAL021C, strain ccr4, hits give low values 0.99 | locus YAL026C, strain drs2, hits give low values 0.992 | locus YAL030W, strain snc1, hits give low values 1.03 | locus YAL040C, strain CLN3, hits give low values 1.02 | locus YBL061C, strain skt5, hits give low values 1.02 | locus YBR009C, strain hhf1, hits give low values 0.971 | locus YBR021W, strain FUR4, hits give low values 1 | locus YBR023C, strain chs3, hits give low values 1.01 | locus YBR171W, strain sec66, hits give low values 1.02 | locus YBR229C, strain ROT2, hits give low values 1.01 | locus YBR231C, strain swc5, hits give low values 1.04 | locus YBR279W, strain paf1, hits give low values 0.991 | locus YCL011C, strain gbp2, hits give low values 0.99 | locus YCL016C, strain dcc1, hits give low values 0.975 | locus YCL029C, strain bik1, hits give low values 1 | locus YCL061C, strain MRC1 (second series), hits give low values 0.99 | locus YCL061C, strain MRC1, hits give low values 1.02 | locus YCL069W, strain vba3, hits give low values 1.01 | locus YCR088W, strain abp1, hits give low values 1.02 | locus YDL005C, strain med2, hits give low values 1.01 | locus YDL035C, strain GPR1, hits give low values 1.02 | locus YDL040C, strain nat1, hits give low values 1.01 | locus YDL074C, strain BRE1, hits give low values 1.01 | locus YDL101C, strain DUN1, hits give low values 1.01 | locus YDL134C, strain PPH21, hits give low values 1.01 | locus YDL185W, strain tfp1, hits give low values 1.01 | locus YDL192W, strain arf1, hits give low values 1 | locus YDR001C, strain nth1, hits give low values 1 | locus YDR069C, strain doa4, hits give low values 1.02 | locus YDR101C, strain arx1, hits give low values 0.997 | locus YDR137W, strain rgp1, hits give low values 0.993 | locus YDR150W, strain NUM1, hits give low values 1.02 | locus YDR159W, strain sac3, hits give low values 0.933 | locus YDR162C, strain NBP2, hits give low values 1.01 | locus YDR195W, strain ref2 0.993 | locus YDR297W, strain sur2, hits give low values 1.02 | locus YDR318W, strain mcm21, hits give low values 0.995 | locus YDR334W, strain swr1, hits give low values 0.991 | locus YDR335W, strain msn5, hits give low values 1.01 | locus YDR363W, strain ESC2, hits give low values 0.965 | locus YDR388W, hits give low values 0.998 | locus YDR392W, strain spt3, hits give low values 0.927 | locus YDR502C, strain sam2, hits give low values 0.995 | locus YEL003W, strain gim4, hits give low values 1.04 | locus YEL037C, strain rad23, hits give low values 1.01 | locus YEL061C, strain CIN8 (second series), hits give low values 1.01 | locus YEL061C, strain CIN8, hits give low values 1.01 | locus YER002W, strain NOP16, hits give low values 1 | locus YER015W, strain faa2, hits give low values 1.01 | locus YER016W, strain bim1, hits give low values 0.995 | locus YER110C, hits give low values 0.995 | locus YER111C, strain swi4, hits give low values 1 | locus YER155C, strain BEM2 (second series), hits give low values 1.05 | locus YER155C, strain BEM2, hits give low values 1 | locus YER167W, strain BCK2, hits give low values 1.01 | locus YFR010W, strain ubp6, hits give low values 1.01 | locus YGL078C, strain dbp3, hits give low values 0.993 | locus YGL086W, strain mad1, hits give low values 0.996 | locus YGL167C, strain pmr1, hits give low values 1.01 | locus YGL173C, strain kem1, hits give low values 1.04 | locus YGL227W, strain vid30, hits give low values 1.01 | locus YGL240W, strain doc1, hits give low values 1.03 | locus YGL248W, strain PDE1, hits give low values 1 | locus YGL253W, strain hxk2, hits give low values 0.98 | locus YGR078C, strain PAC10, hits give low values 1.01 and 0.984 | locus YGR135W, strain pre9, hits give low values 0.997 | locus YGR229C, strain SMI1, hits give low values 1.01 and 0.973 | locus YGR252W, strain gcn5, hits give low values 0.98 | locus YHR013C, strain ard1, hits give low values 0.999 | locus YHR027C, strain rpn1, hits give low values 1.01 | locus YHR030C, strain SLT2, hits give low values 1.02 and 0.995 | locus YHR079C, strain IRE1 (second series), hits give low values 0.998 | locus YHR079C, strain IRE1, hits give low values 1.02 | locus YHR094C, strain hxt1, hits give low values 0.999 | locus YHR129C, strain ARP1, hits give low values 1.01 | locus YHR142W, strain chs7, hits give low values 1.01 | locus YHR200W, strain rpn10, hits give low values 1 | locus YIL066C, strain RNR3, hits give low values 1.02 | locus YIL073C, strain SPO22, hits give low values 1.01 | locus YIL125W, strain kgd1, hits give low values 1 | locus YIR030C, strain dcg1, hits give low values 0.995 | locus YJL092W, strain hpr5, hits give low values 1.02 | locus YJL095W, strain BCK1 (second series), hits give low values 1.03 | locus YJL095W, strain BCK1, hits give low values 0.997 and 1.01 | locus YJL115W, strain asf1, hits give low values 1 | locus YJL129C, strain trk1, hits give low values 1.03 | locus YJL134W, strain LCB3, hits give low values 1.01 | locus YJL154C, strain vps35, hits give low values 1.01 | locus YJL164C, strain tpk1, hits give low values 0.979 | locus YJL166W, strain qcr8, hits give low values 1.04 | locus YJL168C, strain set2, hits give low values 1 | locus YJL187C, strain SWE1 (second series), hits give low values 1.02 | locus YJL187C, strain SWE1, hits give low values 1.02 | locus YJR043C, strain POL32, hits give low values 0.991 | locus YJR066W, strain TOR1, hits give low values 0.955
